Screening results from PubChem BioAssay.
D2 ag-1 – human D2 receptor agonism in beta-arrestin assay. P14416. DiscoveRx PathHunter D2 beta-arrestin, luminescence, 90 min; 100% = 57 uM dopamine signal. activation, % (concentration not given with the values). actives 0.084% (n = 360,000). AID 624465; in the data active means activation above about 40%; inconclusive means between about 15% and that limit
Target sequence (P14416 whole entry, looked up): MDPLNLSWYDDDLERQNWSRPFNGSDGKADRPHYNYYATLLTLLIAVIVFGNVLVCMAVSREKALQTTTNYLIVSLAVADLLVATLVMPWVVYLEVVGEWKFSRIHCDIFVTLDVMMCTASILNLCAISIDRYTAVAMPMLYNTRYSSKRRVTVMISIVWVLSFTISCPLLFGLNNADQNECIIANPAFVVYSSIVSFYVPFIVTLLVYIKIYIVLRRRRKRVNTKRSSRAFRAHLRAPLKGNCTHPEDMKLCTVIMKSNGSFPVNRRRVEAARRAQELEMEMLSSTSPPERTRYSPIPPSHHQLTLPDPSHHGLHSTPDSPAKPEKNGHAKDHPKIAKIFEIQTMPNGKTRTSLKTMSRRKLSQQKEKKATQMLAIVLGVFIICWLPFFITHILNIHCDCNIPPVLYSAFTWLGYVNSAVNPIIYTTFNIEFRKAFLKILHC
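Agonist mode: compounds alone added to overnight-plated D2 PathHunter cells for 90 min at 37 C, with 57 uM final dopamine (EC100) defining full response. Beta-arrestin recruitment detected by chemiluminescent reagent, read after 1 h at ambient temperature.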
D2 ag-2 – activates the human D2 dopamine receptor; actives 0.53% (n = 340,000); HEK293 T-REx D2 cells, calcium flux agonist mode; AID 485358; activation, % at 2 µM; P14416;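 active means activation over 3 SD above normal in the single-dose calcium agonist read, cut at about 30% in these data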
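Agonism scored from kinetic calcium signal (1 read/sec, 180 s) following compound pin transfer, after a 10 s baseline. Cells: HEK293 Trex line expressing inducible D2 receptor coupled to calcium, dye-loaded after overnight culture at 30 C.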
D2 antag – antagonists of human D2 dopamine receptor. HEK293 TREx D2 cells, calcium flux, dopamine EC80. inhibition, % at 10 µM. actives 2% (n = 340,000). AID 485344; in the data active means inhibition above about 30%; inactive means below that, where a call was filed
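Calcium flux kinetic readout in an inducible HEK293 TREx D2 line plated overnight at 30 C. After 180 s compound exposure, an EC80 dopamine challenge follows with another 180 s kinetic read to detect antagonism.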
D2 PAM-1 – potentiates the human D2 dopamine receptor allosterically | potentiation, % (concentration not given with the values) | DiscoveRx D2 beta-arrestin cells, luminescence, 90 min; 100% = 57 uM dopamine signal | actives 0.23% (n = 360,000) | P14416; in the data active means potentiation above about 50%; inconclusive means mostly about 30% to 49%
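D2 cells co-treated with compound plus 50 nM dopamine (EC20) for 90 min at 37 deg C to detect potentiation. Beta-arrestin recruitment was read as enzyme-fragment luminescence after 1 h at ambient temperature. Full response was set by 57 uM dopamine.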
D2 PAM-2 – positive allosteric modulators of human D2 dopamine receptor; P14416; HEK293 T-REx D2, calcium flux, EC20 dopamine potentiation; potentiation, % at 10 µM; actives 0.34% (n = 340,000);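 active means potentiation over 3 SD above the plate norm, cut at about 30% in these data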
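Primary screen. Calcium kinetics in induced HEK293 T-REx D2 cells: compound pre-addition 180 s, EC20 dopamine, 180 s more.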
D3 ag – activates human D3 dopamine receptor beta-arrestin recruitment; actives 4% (n = 2,300); DiscoveRx D3 beta-arrestin cells, luminescence, 90 min; Potency, µM (series often up to 76.9 µM), actives largely listed as activators; AID 720506; shares compounds with D2 ag-2; further: nearly all actives have a fitted effect of over 70% in size
D2 ag-3 – counter-screen for D3 agonists: human D2 dopamine receptor agonism; shares compounds with D2 ag-2; Potency, µM (highest dose often 76.9 µM), hits mostly activators; actives 5.9% (n = 2,300); DiscoveRx PathHunter D2 beta-arrestin, luminescence, 90 min; response scale: percent relative to full dopamine signal; further: nearly all actives have a fitted effect of over 70% in size
A number is an active result. The list is not random: actives were taken first. Their share in the collection is about 2.4%. Unless noted, the call rests on the fitted dose curve; in most records, active means well fitted activation curve with a large enough effect; inconclusive means small, poorly fitted or top-dose-only effect; inactive means flat fitted curve, though single readings scatter.

For Cc1cccc(NC(=O)c2nc[nH]c2C(=O)NCc2ccccc2)c1 the results were D2 ag-1 inactive, D2 ag-2 inactive, D2 antag inactive, D2 PAM-1 inactive, D2 PAM-2 inactive, D3 ag inactive and D2 ag-3 inactive.
Screening Cc1cc(Cn2nc(-c3ccccc3C)cc2C(=O)O)on1 returned D2 ag-1 inactive, D2 ag-2 inactive, D2 antag inactive, D2 PAM-1 inactive, D2 PAM-2 inactive, D3 ag inactive and D2 ag-3 inactive.
For CCC(=O)N/N=C/c1ccc(OS(=O)(=O)c2ccccc2)cc1 the results were D2 ag-1 inactive, D2 ag-2 inactive, D2 antag inactive, D2 PAM-1 inactive and D2 PAM-2 inactive.
Screening COc1cccc(S(=O)(=O)NCc2ccc(C(=O)N3CCN(c4ccccc4OC)CC3)cc2)c1 returned D2 PAM-2 inactive, D3 ag inactive and D2 ag-3 inactive.
`COc1ccc(C(=O)N2CCC(N3CCN(c4ccccc4)CC3)CC2)cc1` gave D2 ag-1 inactive, D2 ag-2 71, D2 antag 57, D2 PAM-1 inactive, D2 PAM-2 inactive, D3 ag inconclusive and D2 ag-3 inconclusive.
`c1ccc(N2CCN(C3CC4CCC3C4)CC2)cc1` (stereo not given) gave D2 ag-1 inactive, D2 ag-2 54, D2 antag 87, D2 PAM-1 inactive, D2 PAM-2 inactive, D3 ag inactive and D2 ag-3 inactive.
`COc1ccc(Nc2sc(C(=O)c3ccc(Cl)cc3)c(N)c2C(=O)Nc2ccccc2OC)cc1` gave D2 ag-1 inactive, D2 ag-2 inactive, D2 antag inactive, D2 PAM-1 inactive, D2 PAM-2 inactive, D3 ag inactive and D2 ag-3 inactive.
Screening CC1(C)Cc2c(sc3nc[nH]c(=O)c23)CO1 returned D2 ag-1 inactive, D2 ag-2 inactive, D2 antag inactive, D2 PAM-1 inactive and D2 PAM-2 inactive.
CCOc1ccc(N2C(=O)CC(NC3CCN(C(=O)c4ccc(F)cc4)CC3)C2=O)cc1 (stereo not given) was read as D2 ag-1 inactive, D2 ag-2 inactive, D2 antag 38, D2 PAM-1 inactive, D2 PAM-2 inactive, D3 ag inactive and D2 ag-3 inactive.
CCC1(c2ccccc2)NC(=O)N(CC(=O)NNC(=O)CCN2CCN(c3ccccc3)CC2)C1=O (stereo not given) was read as D2 ag-1 inactive, D2 ag-2 67.7, D2 antag 88.6, D2 PAM-1 inactive, D2 PAM-2 inactive, D3 ag inactive and D2 ag-3 inactive.
O=C(Nc1nccs1)c1cccnc1 was read as D2 ag-1 inactive, D2 ag-2 inactive, D2 antag inactive, D2 PAM-1 inactive, D2 PAM-2 inactive, D3 ag inactive and D2 ag-3 inactive.
CC(C(=O)N(C)Cc1ccccc1)N1CCN(C/C=C/c2ccccc2)CC1 (stereo not given) was read as D2 ag-1 inconclusive, D2 ag-2 69, D2 antag 69, D2 PAM-1 inactive, D2 PAM-2 inactive, D3 ag inconclusive and D2 ag-3 inconclusive.
Screening CC(=O)Oc1oc(-c2ccccc2)nc1/C=N/c1ccccn1 returned D2 ag-1 inactive, D2 ag-2 inactive, D2 antag inactive, D2 PAM-1 inactive and D2 PAM-2 inactive.
`COc1cccc(CN2CCN(c3ncccn3)CC2)c1OC` gave D2 ag-1 inconclusive, D2 ag-2 81.3, D2 antag 60.3, D2 PAM-1 inactive, D2 PAM-2 inactive, D3 ag inactive and D2 ag-3 inconclusive.
For CCCN(CC(=O)Nc1ccccc1OC)C(=O)CSC(=S)N1CCCC1 the results were D2 ag-1 inactive, D2 ag-2 inactive, D2 antag inactive, D2 PAM-1 inactive, D2 PAM-2 inactive, D3 ag inactive and D2 ag-3 inactive.
Screening O=C(NC(=S)NNC(=O)c1ccc(Cl)cc1Cl)c1cccnc1 returned D2 ag-1 inactive, D2 ag-2 inactive, D2 antag inactive, D2 PAM-1 inactive and D2 PAM-2 inactive.
For COc1ccc(N2CCN(C(=O)CN3CCSc4ccccc43)CC2)cc1 the results were D2 PAM-2 inactive.
`O=C(c1ccc2c(=O)n3c(nc2c1)CCCCC3)N1CCN(c2ccc(F)cc2)CC1` gave D2 ag-1 inactive, D2 ag-2 inactive, D2 antag inactive, D2 PAM-1 inactive and D2 PAM-2 inactive.
